Screens (PubChem)
HPGD inh: qHTS Assay for Inhibitors of HPGD (15-Hydroxyprostaglandin Dehydrogenase). purified HPGD, NADH fluorescence kinetic, PGE2 substrate. 150,000 compounds, 4.3% hits. Potency, µM, usual class: inhibitors. 15-hydroxyprostaglandin dehydrogenase [NAD(+)] (Homo sapiens), P15428. AID 894, 2007
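20 nM HPGD preincubated 15 min at room temperature with compound in 50 mM Tris-HCl pH 8, 0.01% Tween 20. Started with 1 mM NAD+ and 30 uM prostaglandin E2; NADH fluorescence (360/450 nm) read 5 times over 30-s intervals, last minus first.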
PNC assembly inh: High Content Assay for Compounds that inhibit the Assembly of the Perinucleolar Compartment; PC3M PTB-GFP, PNC prevalence imaging, 16 h; stronger effect = lower value; activity change (PNC), negative = inhibition, % at 10 µM; 140,000 compounds, 3.1% hits; AID 2417, 2010;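 active means readout at or below -70, meaning at least 70% loss of cells showing the perinucleolar compartment, a nuclear body marking cancer cells; inconclusive means readout between -30 and a set limit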
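PC3M cells stably expressing PTB-GFP, 750–1000 cells/well, treated 16 h at 37 °C with compound (23 nl of library stock), in duplicate. After paraformaldehyde fixation and Hoechst stain, imaged at 20x; PNC prevalence scored by image analysis.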
ALDH1A1 inh: qHTS Assay for Inhibitors of Aldehyde Dehydrogenase 1 (ALDH1A1); Aldehyde dehydrogenase 1A1 (Homo sapiens), P00352; Potency, µM (highest dose often 75.3 µM), most hits filed as inhibitors; 220,000 compounds, 7.3% hits; AID 1030, 2008; Purified ALDH1A1, NADH fluorescence, propionaldehyde substrate
Target sequence (P00352 whole entry, looked up): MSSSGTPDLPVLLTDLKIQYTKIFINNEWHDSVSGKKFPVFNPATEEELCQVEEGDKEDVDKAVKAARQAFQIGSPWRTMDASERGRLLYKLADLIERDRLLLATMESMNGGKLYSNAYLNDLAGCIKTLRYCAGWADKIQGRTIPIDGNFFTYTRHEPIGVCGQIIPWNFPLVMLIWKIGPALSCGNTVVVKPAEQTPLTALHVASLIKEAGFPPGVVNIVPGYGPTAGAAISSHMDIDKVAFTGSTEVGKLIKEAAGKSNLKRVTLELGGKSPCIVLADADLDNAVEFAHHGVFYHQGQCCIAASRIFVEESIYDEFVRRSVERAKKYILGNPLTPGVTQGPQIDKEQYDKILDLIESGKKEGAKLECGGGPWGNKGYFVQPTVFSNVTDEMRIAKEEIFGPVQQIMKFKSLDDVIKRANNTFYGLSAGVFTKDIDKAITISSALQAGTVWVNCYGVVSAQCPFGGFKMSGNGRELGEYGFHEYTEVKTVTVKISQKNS
IMPase inh: qHTS Assay for Identifying the Cell-Membrane Permeable IMPase Inhibitors; Inositol monophosphatase 1 (Rattus norvegicus), P97697; CHO-M1 cells, IP1 accumulation, HTRF TR-FRET ratio; inhibition (IP1 accumulation), % at 46.1 µM; 120,000 tested, under 10 active; AID 901, 2007; active means well fitted curve in the direction sought with a large enough effect in the signal ratio, not every such curve was filed as active; inconclusive means small, poorly fitted or top-dose-only effect, or a change in a side signal; inactive means no such curve, though single readings can be large or run the other way; the % refers to the signal ratio;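 further: cells stimulated with carbachol in lithium chloride buffer; higher means more IMPase inhibition seen as more IP1 and lower FRET ratio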
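CHO-M1 cells (CHO stably expressing M1 receptor), compound up to 46 uM final, stimulated with carbachol (50 uM as added) in buffer with 50mM LiCl, pH 7.4, 30 min at 37C. Cytosolic IP1 read by TR-FRET; AC50 from Hill fits.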
IMPase Li cell: qHTS Assay for Identifying the Cell-Membrane Permeable IMPase Inhibitors: Potentiation with Lithium; CHO-M1 cells, IP1 TR-FRET (IP-One), carbachol + lithium; Potency, µM (doses to about 59.4 µM), most hits filed as inhibitors; 210,000 compounds, 0.35% hits; AID 1457, 2008; active means well fitted inhibition curve with a large enough effect; inconclusive means small, poorly fitted or top-dose-only effect; inactive means no such curve, though single readings can be large or run the other way;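 further: IP1 builds up when IMPase is blocked and the TR-FRET signal falls; nearly all actives have a fitted effect of over 50% in size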
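Test compounds were applied to CHO-M1 cells previously cultured for 16–30 h at 2000 per well. A small lithium amount accompanied them; after 30 min at 37C, IP1 was quantified by TR-FRET.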
Of the large screens only hits and unclear results are named; the others gave an inactive call. Most compounds without a hit are left out; they make up all but 11% or so of the library. Unless noted, the call rests on the fitted dose curve; in most records, active means well fitted inhibition curve with a large enough effect (not every such curve was filed as active); inconclusive means small, poorly fitted or top-dose-only effect, or another doubt; inactive means no such curve, though single readings can be large or run the other way.

Cc1ccc(/C=N/NC(=O)CSc2nnc(-c3ccccc3)n2-c2ccc(Cl)cc2)o1	PNC assembly inh inconclusive, ALDH1A1 inh inconclusive
Fc1ccc(NC(=S)NCCc2ccccc2)c(F)c1F	HPGD inh 25.1µM, ALDH1A1 inh inconclusive
COc1ccc(CC(=O)Nc2cccc(C)n2)cc1OC	PNC assembly inh -81 (no result: IMPase inh)
CC12C=C(/C=C/CCc3ccco3)C(C)(C1)C(CCc1ccco1)CC2=O (configuration not stated)	ALDH1A1 inh 4µM (no result: HPGD inh, PNC assembly inh, IMPase inh, IMPase Li cell)
COc1ccc(Cn2nnnc2C(c2ccc(N(C)C)cc2)N2CCC(C)CC2)cc1 (configuration not stated)	ALDH1A1 inh 25µM
COc1ccc(-n2ccnc2)cc1	none (no result: HPGD inh, PNC assembly inh, IMPase inh)
Oc1cccc(C=NCc2ccccc2)c1O	HPGD inh 15.8µM, ALDH1A1 inh 8.91µM
Cn1c(SCC(=O)N/N=C/C=C/c2ccco2)nc2ccccc21	PNC assembly inh inconclusive, ALDH1A1 inh 14µM (no result: IMPase inh)
CCC(=O)[C@@H](c1ccccc1)c1ccccn1	none (no result: PNC assembly inh, IMPase inh)
CN(Cc1cccnc1)C(=O)CC1C(=O)NCCN1Cc1ccc(-c2ccccc2)cc1 (configuration not stated)	ALDH1A1 inh 15.8µM (no result: HPGD inh, PNC assembly inh, IMPase inh)
Cc1ccc(NC(=O)c2ccc(NCc3ccc(F)cc3)nc2)cc1	ALDH1A1 inh inconclusive (no result: HPGD inh, PNC assembly inh, IMPase inh)
CC(C(=O)NC1CCCC1)N1CCN(Cc2ccccc2)CC1 (configuration not stated)	ALDH1A1 inh 3.5µM (no result: HPGD inh, PNC assembly inh, IMPase inh)
COc1ccc(N(C(=O)c2ccccc2)S(=O)(=O)c2cccs2)cc1	ALDH1A1 inh inconclusive (no result: HPGD inh, PNC assembly inh, IMPase inh)
CCCCCCN1C=CC=C/C1=C/C=C(C#N)C#N	HPGD inh 11µM (no result: IMPase inh)
Cc1ccnc(SCc2cc(=O)c(OC(=O)c3ccc(S(=O)(=O)N(C)C)cc3)co2)n1	PNC assembly inh -109
COc1ccc(NC(=O)C(Sc2nnc(-c3ccncc3)n2-c2ccccc2C)c2ccccc2)cc1Cl (configuration not stated)	PNC assembly inh inconclusive
Cc1ccc(-c2n[nH]c(=S)n2/N=C\c2ccco2)cc1	HPGD inh 22µM, PNC assembly inh inconclusive
CC(=O)NC(=S)NNC(=O)COc1ccc(Br)cc1	ALDH1A1 inh 18µM (no result: HPGD inh, PNC assembly inh, IMPase inh)
O=C(/C=C/c1cccc(F)c1)c1ccc(N2CCOCC2)cc1	ALDH1A1 inh 13µM (no result: HPGD inh, PNC assembly inh, IMPase inh, IMPase Li cell)
CCOc1ccc(C(=O)NC(Cc2ccccc2)C(=O)OC)cc1 (configuration not stated)	none
O=C1OC(C(=O)Nc2cc(C(F)(F)F)ccc2Cl)Cc2ccccc21 (configuration not stated)	none (no result: HPGD inh, PNC assembly inh, ALDH1A1 inh, IMPase Li cell)
COc1ccc(N2CC(C)Cn3c2nc2c3c(=O)[nH]c(=O)n2C)cc1 (configuration not stated)	none
Cc1c(Cl)cccc1NC(=S)N1CCC(C(N)=O)(N2CCCCC2)CC1	none (no result: IMPase inh)
O=[N+]([O-])c1ccc(C[n+]2ccc(Cc3ccccc3)cc2)cc1	ALDH1A1 inh 25µM (no result: HPGD inh, PNC assembly inh, IMPase inh)
O=S(=O)(Nc1nc2ccccc2s1)c1cnc(Cl)c(Br)c1	ALDH1A1 inh 20µM (no result: HPGD inh, PNC assembly inh, IMPase inh, IMPase Li cell)
Cc1ccc(-n2cccn2)c(CN2CCC(CO)(CCc3ccccc3)CC2)c1	none (no result: HPGD inh, PNC assembly inh, IMPase inh)
Cc1ccc(C(C(=O)NC(C)(C)C)N(Cc2ccco2)C(=O)Cn2nnc(-c3cccs3)n2)cc1 (configuration not stated)	none
O=C(CN1C(=O)C2C3c4ccccc4C(c4ccccc43)C2C1=O)Nc1cccc(C(=O)O)c1 (configuration not stated)	PNC assembly inh inconclusive (no result: IMPase inh)
C[C@@H]1CC[C@]2(C(=O)O)CC[C@]3(C)C(=CCC4[C@@]5(C)C[C@@H](O)[C@H](O)[C@@](C)(CO)C5[C@H](O)C[C@]43C)C2[C@H]1C (some centres not stated)	none (no result: PNC assembly inh, IMPase inh)
O=C(C1=C(O)C(=O)N(c2ncccn2)C1c1cccc(Cl)c1)c1ccco1 (configuration not stated)	ALDH1A1 inh 18µM, IMPase Li cell inconclusive
CCN(CC)c1ccc(NC(=O)COC(=O)c2cccs2)cc1	none
Cc1cc(C)nc(N2CCC(C(=O)NCc3ccccc3F)CC2)n1	none (no result: HPGD inh, PNC assembly inh, IMPase inh)
CN(C)C(=O)n1nnnc1Cc1ccc(-c2ccccc2)cc1	ALDH1A1 inh 1µM (no result: PNC assembly inh, IMPase inh)
CCOC(=O)N/N=C/C=C/c1ccccc1[N+](=O)[O-]	ALDH1A1 inh 10µM (no result: HPGD inh, PNC assembly inh, IMPase inh)
